FBW7 act = human FBW7 E3 ligase activation, primary screen; AID 1259310; Q969H0; AlphaScreen FBW7–phospho-cyclin E peptide binding, activator screen; hit rate 0.13% among 650,000; normalized activity (activation), % at 26.1 µM; in the data active = normalized activity above about 1.9%;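 note: purified mutant Fbw7 with reduced substrate affinity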
TEAD-YAP block = TEAD-YAP interaction inhibition; HEK-TIYL cells, TEAD-Gal4/YAP UAS-luciferase luminescence; inhibition, % at 9.12 µM; hit rate 1.4% among 640,000; AID 1259422; in the data active = inhibition above about 32%;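 note: 0% = median of test compound wells and 100% = reference inhibitor wells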
GPR151 ag = activators of human GPR151. Q8TDV0. PathHunter beta-arrestin GPR151 cells, luminescence. activation, % at 11.2 µM. hit rate 1% among 650,000; in the data active = activation above about 4.9%;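 note: 0% = median of compound wells and 100% = cells with positive control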
Target sequence (Q8TDV0 whole entry, looked up): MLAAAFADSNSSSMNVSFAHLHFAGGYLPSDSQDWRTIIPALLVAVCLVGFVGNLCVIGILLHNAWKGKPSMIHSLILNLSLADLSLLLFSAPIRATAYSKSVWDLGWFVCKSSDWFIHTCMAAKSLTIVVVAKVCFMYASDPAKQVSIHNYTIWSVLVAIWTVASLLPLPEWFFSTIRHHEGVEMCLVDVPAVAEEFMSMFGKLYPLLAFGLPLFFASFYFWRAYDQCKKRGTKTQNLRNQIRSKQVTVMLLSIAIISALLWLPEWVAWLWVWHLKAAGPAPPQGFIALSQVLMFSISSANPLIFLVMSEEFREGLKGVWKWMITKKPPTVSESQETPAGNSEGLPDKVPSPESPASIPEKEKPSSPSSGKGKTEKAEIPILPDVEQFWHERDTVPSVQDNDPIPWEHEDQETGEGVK
MITF primary = inhibitors of human MITF; inhibition, % at 2.6 µM; hit rate 0.91% among 650,000; AID 1259374; O75030; AlphaScreen MITF homodimerization, bead proximity signal; in the data active = inhibition above about 50%;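 note: 0% = vehicle wells with protein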
* hit, by the source's call; ! = not confirmed by another sample. Most compounds without a hit are left out; they make up all but 3.5% or so of the library.

SMILES | FBW7 act | TEAD-YAP block | GPR151 ag | MITF primary
c1ccc(-c2ncn(-c3ccc(Nc4cc(-c5cccc(N6CCOCC6)c5)ccn4)cc3)n2)nc1 | 0 | 78* | 0 | 12
Cc1ncn(-c2ccc(Nc3ncc4cccc(-c5cccc6c5ccn6C)c4n3)cc2)n1 | 0 | 5 | 0 | -15
Clc1ccccc1N1CCN(Cc2ccc(Br)o2)CC1 | 1 | 3 | 0 | 40
O=c1oc2c(CN3CCCCCC3)c(O)ccc2c2c1CCC2 | 0 | -1 | 0 | -4
COc1ccc(S(=O)(=O)Nc2cc(F)ccc2C)cc1 | 0 | 52* | -1 | 5
Cc1ccc2nc(-c3ccccc3)cn2c1 | 1 | 98* | -10 | -3
Cc1sc(NC(=O)c2ccco2)c(C(c2cccnc2)N2CCC(Cc3ccccc3)CC2)c1C (stereo unspecified) | 0 | 35* | -1 | 4
CC1=C(C(=O)OCCOc2ccccc2)C(c2ccc(O)cc2)C2=C(CC(c3ccc(Cl)cc3)CC2=O)N1 (stereo unspecified) | 0 | -1 | -1 | -6
O=c1cc(CSc2nc3ccccc3c3nc(-c4ccccc4)nn23)nc2ccccn12 | 0 | -12 | -1 | 5
CCS(=O)(=O)c1ncc(Cl)c(C(=O)Nc2cccc(Cl)c2)n1 | 0 | 95* | -2 | 6
CCC(=O)Oc1ccc(C(=O)Nc2ccc(C)cc2Br)cc1 | 0 | 50* | 0 | -2
O=C(NCc1cccc(Oc2ccc(F)cc2)c1)c1cccnc1 | 0 | -50 | -1 | -2
COCCn1c(C)cc(C(=O)CSc2ccc(Cl)cc2)c1C | 0 | 88* | -3 | -9
Cc1ccc(C2=Nn3c(nnc3-c3ccccc3)SC2)cc1 | 0 | 60* | -1 | -3
COc1ccccc1CNc1ncnc2sc(C)c(C)c12 | 0 | 2 | 1 | -1
Cc1ccc(OCCN2CCOCC2)cc1C | 0 | -8 | 1 | -18
COc1cc(C(C)=O)ccc1OCC(=O)Nc1nccs1 | 0 | 56* | -6 | 8
COc1cc(-c2nnc(N)s2)cc(OC)c1OC | 0 | -4 | -1 | 6
COc1ccc(-n2ncc3c(N4CCCC4)ncnc32)cc1 | 0 | 25 | 2 | 2
Cc1cccc2oc(-c3ccc(N)cc3)nc12 | 0 | 51* | -3 | 2
COc1ccc(-c2nc3ncnc(NCc4cccc(C(F)(F)F)c4)c3[nH]2)cc1 | 0 | 46* | -1 | 4
O=C(N/N=C/c1cc(Cl)ccc1O)c1ccc(F)cc1 | 0 | 67* | 0 | 29
COCC(=O)N(C)C(Cc1ccc(F)cc1)C1CCN(C(=O)Cn2nc(C)nc2C)CC1 (stereo unspecified) | 0 | 1 | 0 | 1
COc1cccc(S(=O)(=O)N(CCN(C)C)C2CCN(CCc3ccccn3)CC2)c1 | 1 | 1 | 2 | 6
CC1CC(C)(C)Nc2ccc(OC(=O)c3ccccc3)cc21 (stereo unspecified) | 0 | 44* | 0 | -5
SMILES | FBW7 act | TEAD-YAP block | GPR151 ag | MITF primary
C/C(=C\C(=O)O)C(=O)Nc1ccc(N2CCOCC2)cc1 | 0 | 1 | -1 | 53*
Cc1cc(=O)oc2cc(OC(=O)c3cccc(S(=O)(=O)N4CCOCC4)c3)ccc12 | 0 | -6 | 1 | -1
OC1CCC(Nc2nccn3c(-c4ccc5c(c4)OCO5)cnc23)CC1 (stereo unspecified) | 1.9* | -15 | -1 | 15
CCCCCOc1ccc(N/C(N)=N/c2nc(C)cc(C)n2)cc1 | 0 | 37* | 1 | -2
N#CC1(C#N)[C@H](c2ccccc2Cl)[C@@H](C(=O)c2ccccc2)N2c3ccc(F)cc3C=C[C@@H]21 | 0 | -11 | -1 | 5
O=C(CNC(=S)N(Cc1ccccc1)Cc1cccs1)NCc1ccccc1 | 1 | 3 | 0 | 16
CC(C)(C)c1ccc(-c2nc(-c3nonc3N)no2)cc1 | 0 | 51* | 0 | -2
COc1ccc(OC)c(NC(=O)CN2C(=O)CC(c3ccco3)Sc3ccccc32)c1 (stereo unspecified) | 0 | -1 | -1 | 0
COc1ccc(C(=O)N2CCN(C(=O)c3ccccc3F)CC2)cc1OC | 0 | 8 | -1 | -2
O=C(N/N=C/c1c(O)ccc2ccccc12)c1ccccc1O | 0 | 75* | 1 | -31
NS(=O)(=O)c1ccc(-c2cc(NC(=O)C3COc4ccccc4O3)ccn2)cc1 (stereo unspecified) | 0 | -9 | -1 | 19
CCN(CC)CCNC(=O)c1ccc(Nc2cc(Nc3ccccc3C(=O)NC)c(C(F)(F)F)cn2)c(OC)c1 | 0 | 64* | 0 | 9
COc1cccc(C(=O)/C=C\Nc2ccc(C)cc2)c1 | 0 | 59* | -7 | -1
CN(C)NC1=CC(=[N+]2CCCC2)CC(C)(C)C1 | 0 | 3 | 2 | -10
O=C1CSC(c2ccccc2)N1c1ccc(Oc2ccc(Cl)cc2)cc1 (stereo unspecified) | 0 | -2 | 0 | 0
NC(=O)/C(=C/c1cccc([N+](=O)[O-])c1)NC(=O)c1cccc(Br)c1 | 0 | 14 | -1 | 3
O=c1[nH]c2ccccc2c(=O)n1CCc1ccc(Cl)cc1 | 0 | -7 | 1 | -7
CC1Cc2ccccc2N1C(=O)CNCCCN(C)C (stereo unspecified) | 0 | 11 | 0 | 9
COc1ccc(/C=C/C(=O)c2ccc(O)cc2)cc1 | 0 | 55* | -6 | -17
O=C(O)c1cc(-c2ccc3c(c2)OCO3)nc2cc3c(cc12)OCCO3 | 0 | 32* | 0 | 16
O=C(Nc1cccc(C(F)(F)F)c1)c1ccc([N+](=O)[O-])o1 | 0 | 36* | 0 | 12
C/C(CC(C)C)=N\NC(=O)c1cccc(O)c1 | 0 | 40* | -2 | 8
O=C(O)CN1C(=O)/C(=N\N2C(=O)CSC2=S)c2ccccc21 | 0 | 5 | -1 | 55*
O=C(Nc1ccc(F)c([N+](=O)[O-])c1)c1ccc(-c2cccc(Cl)c2)o1 | 0 | 20 | -1 | 19
CCCOc1ccc(N/C(N)=N/c2nc(C)cc(C)n2)cc1 | 0 | 35* | 0 | 5
SMILES | FBW7 act | TEAD-YAP block | GPR151 ag | MITF primary
Cc1cnc(Nc2ccncc2)cc1Nc1ccccc1C(N)=O | 0 | -1 | 0 | 1
COc1ccc(CCNc2cc(-c3ccccc3)nc(N)n2)cc1 | 0 | 42* | 0 | 3
CSc1nsc(NC(=O)c2ccc(F)cc2F)n1 | 0 | -64 | -10 | 2
O=C(O)CCNc1cc(N2CCC3(CC2)OCCO3)c2noc3c2c1C(=O)c1ccccc1-3 | -1 | 26 | -2 | 63*
Cc1csc(NC(=O)CSc2nnc(-c3ccccc3O)n2-c2ccccc2)n1 | 0 | 57* | -1 | -1
N#C/C(=C\c1ccc(O)c(O)c1)C(=O)c1ccc(O)c(O)c1 | 0 | 5 | 0 | 86*
c1ccc(-n2cnc3c(NCCN4CCOCC4)nc(-c4ccc(N5CCOCC5)nc4)nc32)cc1 | 0 | 59* | 0 | 2
